According to PubChem BioAssay:
Values joined by “and” are separate entries in the source; they are usually repeats but may differ in a detail not shown here. Equal entries are not always repeated. Active and inactive are the calls of the source.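 The calls were made as follows, unless noted: active = compounds whose cell count with miR-34 switched on is under 0.7 times the count with it off; inactive = the rest.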

Tests used:
[1] = sensitizers of A549 cells to miR-34 induction, primary screen, imaging, A549 dox-inducible miR-34, nuclei and caspase counts (AID 1347080); settings: A549 miR-34 inducible, Hoechst nuclei count, 48 h; also: test concentration not given here
[2] = survival rescue of mitochondrial mutant cells in low glucose, primary screen, MELAS cybrids, Rieske KO mouse fibroblasts, CellTiter-Glo (AID 1508586;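 active = mean z-score across replicates of 1.96 or higher in either the MELAS or the Rieske mutant cell line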;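 also: test concentration not given here; z relative to plate mean and SD of compound and empty wells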)
[3] = viability rescue of complex I mutant cybrids, primary screen, cell-based, galactose medium, ATP luminescence (AID 1645843;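 active = z-score of at least 1.8 in each of two replicates, scored against plate mean and spread of sample wells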;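 also: positive z means more ATP and so rescue of galactose-driven cybrid death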); settings: complex I mutant cybrid cells, 72 h, stronger effect = higher value
[4] = stronger effect = lower value, cell number ratio, induced over uninduced
[5] = measured here: relative caspase fold change +Dox/-Dox
[6] = measured here: total cells with miR-34 induction, stronger effect = lower value
[7] = measured here: total cells without miR-34 induction
[8] = MELAS cybrid survival, CellTiter-Glo 48 h, stronger effect = higher value
[9] = Rieske KO mouse fibroblast survival, CellTiter-Glo 72 h

Row | SMILES | fold change [1, 4] | fold change [1, 5] | cell count [1, 6] | cell count [1, 7] | z-score [2, 8] | z-score [2, 9] | z-score [3]
1 | CCc1c(C)[nH]n(-c2nn[nH]n2)c1=O | 0.897 (inactive) | 0.608 | 8110 | 9050 | -1.16 (inactive) | -0.864 | 0.055 (inactive)
2 | Cc1ccc(Cn2nccc2NC(=O)Cn2cc(-c3ccc(F)cc3)cn2)o1 | 0.895 (inactive) | 0.589 | 8330 | 9310 | -0.0022 (inactive) | -0.187 | 1.75 (inactive)
3 | Nc1ccn(C2OC(CO)C(O)C2O)c(=O)n1 (stereo not drawn) | 1.14 (inactive) and 0.906 (inactive) | 0.982 and 0.86 | 2260 and 7940 | 1990 and 8760 | -0.137 (inactive) | -0.441 | -1.19 (inactive)
4 | Nc1ccc(CCC(=O)O)cc1 | 0.96 (inactive) | 0.255 | 9320 | 9710 | 0.558 (inactive) | -0.0102 | 1.27 (inactive)
5 | O=C(O)CCc1c(C(=O)O)[nH]c2cc(Cl)cc(Cl)c12 | 0.85 (inactive) | 0.683 | 8390 | 9880 | 0.688 (inactive) | 0.122 | 0.585 (inactive)
6 | Cn1nc(C(C)(C)C)cc1NC(=O)Nc1ccc(Cl)cc1 | 0.806 (inactive) | 1.05 | 7030 | 8720 | 1.19 (inactive) | -0.375 | 0.155 (inactive)
7 | CC(C)n1cc(-c2cc(C(=O)N(C)Cc3cccnc3)c3ccc(F)cc3n2)cn1 | 0.916 (inactive) | 1.28 | 9850 | 10700 | -0.603 (inactive) | 1.43 | -0.355 (inactive)
8 | COc1nc2ccccc2cc1-c1nnc2ccccn12 | 0.94 (inactive) | 1.24 | 7160 | 7610 | -0.729 (inactive) | -1.23 | -0.505 (inactive)
9 | Cc1csc(CNc2nccc(-c3cn(C)nc3C)n2)n1 | 0.888 (inactive) | 0.815 | 8410 | 9480 | -0.307 (inactive) | 0.16 | -0.445 (inactive)
10 | COc1ccc(-c2oc3c(CC=C(C)C)c(OC4OC(CO)C(O)C(O)C4O)cc(O)c3c(=O)c2OC2OC(C)C(O)C(O)C2O)cc1 (stereo not drawn) | 0.929 (inactive) and 0.864 (inactive) | 1.15 and 1.26 | 9660 and 9050 | 10400 and 10500 | -0.309 (inactive) | 0.107 | 0.865 (inactive)
11 | CCn1ncc(NC(=O)Cn2cc(-c3cccc(-n4cccn4)c3)cn2)n1 | 0.876 (inactive) | 1.27 | 2160 | 2470 | -0.0561 (inactive) | -0.379 | -0.505 (inactive)
12 | Cc1csc(CNc2nccc(-c3cnn(-c4ccccc4)c3)n2)n1 | 0.775 (inactive) | 1.81 | 4550 | 5870 | -0.292 (inactive) | 0.283 | -0.175 (inactive)
13 | Cc1nc(NC(=O)NCc2cccc(Cl)c2)nn1C | 0.889 (inactive) | 2.08 | 8140 | 9160 | 7.52 (active) | 0.00105 | -0.605 (inactive)
14 | COc1cc(OC)c(-c2nnc3ccccn23)cc1OC | 0.917 (inactive) | 1.49 | 9720 | 10600 | -0.104 (inactive) | 0.208 | -0.52 (inactive)
15 | Nc1nc(NC(Cn2ccnc2)c2ccccc2)c2cn[nH]c2n1 (stereo not drawn) | 0.958 (inactive) | 1.04 | 9810 | 10200 | -0.353 (inactive) | -0.318 | -0.495 (inactive)
16 | COC1C=CO[C@@]2(C)Oc3c(C)c(O)c4c(O)c(c5c(c4c3C2=O)NC2(CCN(CC(C)C)CC2)N=5)=NC(=O)C(C)=CC=CC(C)C(O)C(C)C(O)C(C)C(OC(C)=O)C1C (stereo partly drawn) | 0.889 (inactive) and 0.859 (inactive) | 1.03 and 1.09 | 7260 and 7580 | 8160 and 8820 | -0.0325 (inactive) | 0.718 | 1.02 (inactive)
17 | O=C1CCCc2occ(C(=O)N3CCc4[nH]nc(Cc5ccccc5)c4C3)c21 | 0.979 (inactive) | 0.441 | 9440 | 9640 | -0.275 (inactive) | -0.284 | -0.515 (inactive)
18 | O=C(Nc1n[nH]c(-c2ccccc2)n1)N1CCN(c2ccc(F)cc2)CC1 | 0.826 (inactive) | 1.21 | 6770 | 8190 | -0.373 | 4.03 | 0.11 (inactive)
19 | O=c1[nH]c(=O)c2[nH]cnc2[nH]1 | 0.891 (inactive) | 0.584 | 8870 | 9950 | 0.44 (inactive) | -0.148 | -0.02 (inactive)
20 | O=C(O)c1sccc1S(=O)(=O)Nc1ccc(Cl)cc1 | 0.887 (inactive) | 0.469 | 8810 | 9930 | -0.651 (inactive) | -0.438 | 0.48 (inactive)

Row | SMILES | fold change [1, 4] | fold change [1, 5] | cell count [1, 6] | cell count [1, 7] | z-score [2, 8] | z-score [2, 9] | z-score [3]
21 | NC(N)=NC(N)=Nc1cc(C(F)(F)F)ccc1Cl | 0.901 (inactive) | 0.694 | 7310 | 8110 | 0.898 (inactive) | -0.189 | -1.95 (inactive)
22 | CCc1cc(CN2CCN(C)C(CCO)C2)on1 (stereo not drawn) | 0.907 (inactive) | 1.26 | 8690 | 9580 | 0.702 (inactive) | -0.294 | -0.59 (inactive)
23 | CNC(=O)c1cc(Oc2ccc3nc(Nc4ccc(Cl)c(C(F)(F)F)c4)[nH]c3c2)ccn1 | 0.938 (inactive) | 0.861 | 2770 | 2950 | 1.25 (inactive) | -0.647 | -2.66 (inactive)
24 | NS(=O)(=O)c1ccc(F)cc1 | 0.896 (inactive) | 0.251 | 9050 | 10100 | 0.294 (inactive) | -0.158 | 0.18 (inactive)
25 | CCNC(=O)c1cccnc1N1CCN(c2ccc(C)cc2C)CC1 | 0.919 (inactive) | 1.12 | 6880 | 7490 | -0.459 (inactive) | 0.378 | -0.485 (inactive)
26 | c1ccc(-c2noc(-c3cccc4cccnc34)n2)nc1 | 0.892 (inactive) | 1.13 | 7790 | 8740 | -0.283 (inactive) | 1.05 | 0.93 (inactive)
27 | CC(=O)Nc1cccc(-c2nn(CC(=O)Nc3cnn(C)n3)c3ccccc23)c1 | 0.885 (inactive) | 1.89 | 8450 | 9550 | -0.345 (inactive) | 0.241 | -0.43 (inactive)
28 | O=C(O)CCC(=O)Nc1ccc(Br)cn1 | 0.858 (inactive) | 0.548 | 8810 | 10300 | 0.399 (inactive) | -0.113 | 0.275 (inactive)
29 | CSc1n[nH]c(-c2ccc(Cl)cc2)n1 | 0.939 (inactive) | 0.52 | 8540 | 9100 | 1.97 (active) | -0.569 | 0.11 (inactive)
30 | Cc1nsc(NC(=O)NC2Cc3ccccc3C2)n1 | 0.755 (inactive) | 2.05 | 7330 | 9710 | 0.128 (inactive) | -0.355 | 2.51 (active)
31 | Cc1ccc(S(=O)(=O)NCCCOC(=O)Nc2ccncc2)cc1 | 0.881 (inactive) | 0.547 | 7920 | 8990 | 0.675 (inactive) | -0.0111 | -0.675 (inactive)
32 | COc1ccc2c(C(=O)N(C)Cc3nonc3C)cc(-c3cnn(C)c3)nc2c1 | 0.963 (inactive) | 1.42 | 8090 | 8400 | -0.189 (inactive) | -0.423 | -0.54 (inactive)
33 | CCn1ccnc1CN(C)C(=O)c1cc(-c2cnc(N)nc2)nc2cc(C)ccc12 | 0.962 (inactive) | 1.43 | 9170 | 9540 | -0.0965 (inactive) | 0.497 | 0.64 (inactive)
34 | CCn1ncc2[nH]c(-c3c(OC(C)C)ccc4ccccc34)nc21 | 0.906 (inactive) | 1.3 | 7700 | 8510 | -0.33 (inactive) | -0.482 | 0.5 (inactive)
35 | Cc1nc(NC(=O)NCc2cccc(C(F)(F)F)c2)nn1C | 0.922 (inactive) | 1.12 | 9110 | 9880 | 0.0413 (inactive) | 1.4 | 0.45 (inactive)
36 | O=C(O)c1cccc2c(-c3ccccc3)c(-c3ccccc3)[nH]c12 | 0.883 (inactive) | 1.11 | 8700 | 9850 | -0.38 (inactive) | -0.101 | 0.98 (inactive)
37 | c1ccc(-c2ncc(-c3ccn[nH]3)s2)cc1 | 0.881 (inactive) | 0.808 | 8010 | 9090 | 2.65 (active) | -0.462 | -0.185 (inactive)
38 | O=C(Nc1cccc(-c2nn[nH]n2)c1)c1cccc(F)c1 | 0.949 (inactive) | 0.795 | 8970 | 9450 | 1.21 (inactive) | -0.523 | 0.385 (inactive)
39 | Cc1ncsc1-c1ccn(CC(=O)Nc2ccnn2Cc2cccs2)n1 | 0.798 (inactive) | 1.89 | 6540 | 8190 | -0.383 (inactive) | -0.375 | -0.525 (inactive)
